Results reported in PubChem BioAssay (NCATS).
Results filed as inconclusive are left out. A call without a number means that no potency is given here. Unmarked numbers belong to inactive results. The source made the active and inactive calls. Unless noted, the call rests on the fitted dose curve; in most records, active means well fitted curve in the direction sought with a large enough effect; inconclusive means small, poorly fitted or top-dose-only effect, or another doubt; inactive means no such curve, though single readings can be large; an effect the other way counts as inactive or inconclusive.

Legend:
[1] = biological target: Aldehyde dehydrogenase, mitochondrial (Homo sapiens) (UniProt P05091); assay: qHTS for Inhibitors of the Aldehyde Dehydrogenase Family (ALDH2) Validation screens (AID 2061302; active means well fitted inhibition curve with a large enough effect; title and protocol of this record describe different tests; further: potency means the concentration at half of the fitted maximal effect)
[2] = biological target: Cellular tumor antigen p53 (Homo sapiens) (UniProt P04637); assay: Primary qHTS for small molecule compounds that upregulate eGFP-tagged delta133p53alpha (in C-terminal) cells. (AID 2060324); further: potency means the concentration at half of the fitted maximal effect
In short: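 Readout: filtered GFP peak intensity of gated cells (laser scanning cytometer), normalized plate-wise to intraplate controls, DMSO wells = 0% activity. Cells: NCI-H358 D133p53a-eGFP, dox 100 ng/ml 24 h beforehand, then compound 24 h, 37 °C.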

[3] = biological target: Retinaldehyde dehydrogenase 3 (Homo sapiens) (UniProt P47895); assay: qHTS for Inhibitors of the Aldehyde Dehydrogenase Family (ALDH1A3) Validation screen (AID 2061312); further: nearly all actives have a fitted effect of over 45% in size
[4] = biological target: Aldehyde dehydrogenase, mitochondrial (Homo sapiens) (UniProt P05091); assay: qHTS for Inhibitors of the Aldehyde Dehydrogenase Family (ALDH2) Confirmatory screens (AID 2061303; active means well fitted inhibition curve with a large enough effect; title and protocol of this record describe different tests; further: potency means the concentration at half of the fitted maximal effect; nearly all actives have a fitted effect of over 45% in size)
[5] = qHTS for Inhibitors of the Aldehyde Dehydrogenase Family (ALDH1A2, ALDH1A3, ALDH2, ALDH3A1) (AID 2061307); further: test system not described further here; potency means the concentration at half of the fitted maximal effect; nearly all actives have a fitted effect of over 50% in size
[6] = biological target: Aldehyde dehydrogenase, mitochondrial (Homo sapiens) (UniProt P05091); assay: qHTS for Inhibitors of the Aldehyde Dehydrogenase Family (ALDH2) Primary screen (AID 2061308); further: nearly all actives have a fitted effect of over 55% in size; further: potency means the concentration at half of the fitted maximal effect
[7] = biological target: Retinal dehydrogenase 2 (Homo sapiens) (UniProt O94788); assay: qHTS for Inhibitors of the Aldehyde Dehydrogenase Family (ALDH1A2) Confirmation screens (AID 2061314); further: nearly all actives have a fitted effect of over 65% in size
[8] = biological target: Aldehyde dehydrogenase 1A1 (Homo sapiens) (UniProt P00352); assay: qHTS for Inhibitors of the Aldehyde Dehydrogenase Family (ALDH1A1) Confirmatory screens (AID 2061316); further: potency means the concentration at half of the fitted maximal effect; nearly all actives have a fitted effect of over 65% in size
[9] = BET inhibitor-based combinations targeting novel dependencies in MECOM-rearranged (r) AML: UCSD-AML1 cell line (AID 2202235); further: series mostly up to about 46 µM; nearly all actives have a fitted effect of over 40% in size
In short: (§1)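 Activity is given as area under the curve and as Z-AUC, mean-centred within each cell line. It comes from 11-point dose curves normalized to DMSO and empty wells. CellTiter-Glo luminescence was read after 48 hr drug exposure of 500 cells/well.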

[10] = BET inhibitor-based combinations targeting novel dependencies in MECOM-rearranged (r) AML: SET-2 cell line (AID 2202231); conditions: SET-2 AML cells viability, CellTiter-Glo luminescence, 48 h; viability: stronger effect = lower value, series mostly up to about 46 µM; further: nearly all actives have a fitted effect of over 35% in size
In short: (§2)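 Cells were plated at 500 per well and exposed to an 11-point dose series of each drug for 48 hr. Viability was measured by CellTiter-Glo luminescence, normalized to DMSO and empty-well controls, and summarized as AUC and per-cell-line Z-AUC.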

[11] = BET inhibitor-based combinations targeting novel dependencies in MECOM-rearranged (r) AML: OCI-AML3 cell line (AID 2202232); conditions: Potency: OCI-AML3 viability; further: potency means the concentration at half of the fitted maximal effect; nearly all actives have a fitted effect of over 35% in size
In short: as §2

[12] = BET inhibitor-based combinations targeting novel dependencies in MECOM-rearranged (r) AML: HNT-34 cell line (AID 2202234); further: nearly all actives have a fitted effect of over 35% in size
In short: as §1

[13] = BET inhibitor-based combinations targeting novel dependencies in MECOM-rearranged (r) AML: AML-191 cell line (AID 2202236; further: nearly all actives have a fitted effect of over 35% in size)
In short: as §2

[14] = BET inhibitor-based combinations targeting novel dependencies in MECOM-rearranged (r) AML: AML-194 cell line (AID 2202237; further: nearly all actives have a fitted effect of over 40% in size)
In short: as §2

Sequence of Cellular tumor antigen p53 (Homo sapiens) (P04637 whole entry, looked up): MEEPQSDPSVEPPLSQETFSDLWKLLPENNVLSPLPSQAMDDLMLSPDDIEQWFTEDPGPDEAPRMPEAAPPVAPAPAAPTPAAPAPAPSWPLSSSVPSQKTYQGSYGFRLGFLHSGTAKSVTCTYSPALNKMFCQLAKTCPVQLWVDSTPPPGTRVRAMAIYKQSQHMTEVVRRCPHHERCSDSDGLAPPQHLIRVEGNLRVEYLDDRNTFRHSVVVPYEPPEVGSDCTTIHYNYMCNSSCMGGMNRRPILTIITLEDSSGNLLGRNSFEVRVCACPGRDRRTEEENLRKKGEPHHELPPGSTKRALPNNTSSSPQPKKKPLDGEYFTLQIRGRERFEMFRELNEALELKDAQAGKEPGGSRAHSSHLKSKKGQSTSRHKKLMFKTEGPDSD

For `CC(C)NC[C@@H](O)c1ccc(O)c(O)c1`, the Potency [1] was “inactive”.

For `C#CC(N)CCC(=O)O` (centres undefined), the Potency [2] was “inactive”, the Potency [1] was “inactive” and the Potency [3] was “inactive”.

For `CCCCCCCCCCCCCCCCCCOC[C@H](COP(=O)([O-])OCC[N+](C)(C)C)OC`, the Potency [2] was “inactive”, the Potency [1] was “inactive” and the Potency [3] was “inactive”.

With `CN(C)CCOC(=O)COc1ccc(Cl)cc1` the Potency [2] was “inactive”, the Potency [1] was “inactive” and the Potency [3] was “inactive”.

With `CC(C)(C)OC(=O)N1CCN(c2cccc(NCc3ccc(-c4ccc(C#N)cc4)o3)c2)CC1` the Potency [1] was 1780 nM (active), the Potency [4] was 1120 nM (active) and the Potency [5] was 1590 nM (active). The Potency [6] was 282 nM (active), the Potency [7] was “inactive” and the Potency [8] was 7120 nM (active).

For `CCn1nc(C(=O)O)c(=O)c2cc3c(cc21)OCO3`, the Potency [2] was “inactive”, the Potency [1] was “inactive” and the Potency [3] was “inactive”.

With `Cc1oncc1C(=O)Nc1ccc(C(F)(F)F)cc1` the Potency [2] was “inactive”, the Potency [1] was “inactive” and the Potency [9] was “inactive”.

In the case of `N#Cc1ccc(-c2ccc(CNc3ccc(N4CCC(C(F)(F)F)CC4)cc3)o2)cc1`, the Potency [1] is reported as 447 nM (active), the Potency [4] is reported as 35.7 nM (active) and the Potency [5] is reported as 712 nM (active). For the same compound, the Potency [6] was “inactive”, the Potency [7] was “inactive” and the Potency [8] was 6340 nM (active).

With `CCCCS(=N)(=O)CCC(N)C(=O)O` (centres undefined) the Potency [2] was “inactive”, the Potency [1] was “inactive” and the Potency [3] was “inactive”. The viability [10] was 120%, the Potency [11] was 9590 nM (active) and the Potency [12] was “inactive”. For the same compound, the Potency [9] was “inactive”, the Potency [13] was “inactive” and the Potency [14] was “inactive”.

With `COc1ccc(-c2coc3cc(O[C@@H]4O[C@H](CO)[C@@H](O)[C@H](O)[C@H]4O)ccc3c2=O)cc1` the Potency [1] was “inactive”.

With `CCCCCCC(=O)OC1CC(C)(C)NC(C)(C)C1` the Potency [2] was “inactive”, the Potency [1] was “inactive” and the Potency [3] was “inactive”.

With `O=C1NCc2c1c1c3ccccc3[nH]c1c1[nH]c3ccccc3c21` the Potency [2] was 30100 nM (active), the Potency [1] was “inactive” and the Potency [3] was “inactive”.
